PubChem BioAssay AID1159580 (chemical genetic matrix, 2015)
“And” between values parts separate entries of the source, which are not always exact repeats. Equal values may be shown once. The whole screen tested about 5,500 compounds, of which about 2,000 (36%) were called active. About 18% were inconclusive and are not listed. Cut-off read from the data, not from the text of the source: active = normalized growth mostly below about 0.91 (no sharp cut-off); inconclusive = no clear call, values can overlap the other calls; inactive = mostly above about 0.92. Some of the results follow.

Assay: chemical genetic growth profiling, strain panel (AID 1159580);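 note: tested at 20 µM; growth read once vehicle control cultures reached saturation at 30 °C; 1 = growth at the plate median or of vehicle wells; lower values mean less growth of the strain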
Details: S. cerevisiae deletion strains, growth OD

Measured: normalized growth

COc1ccc([C@@H]2CC(=O)c3c(O)cc(O)cc3O2)cc1O
inactive: locus YAL013W, strain DEP1, active compounds read low 1.03 | locus YAL021C, strain ccr4, active compounds read low 0.976 | locus YAL026C, strain drs2, active compounds read low 0.978 | locus YAL030W, strain snc1, active compounds read low 0.982 | locus YBL061C, strain skt5, active compounds read low 0.977 | locus YBR009C, strain hhf1, active compounds read low 0.983 | locus YBR021W, strain FUR4, active compounds read low 1 | locus YBR023C, strain chs3, active compounds read low 0.976 | locus YBR171W, strain sec66, active compounds read low 0.999 | locus YBR229C, strain ROT2, active compounds read low 1 | locus YBR231C, strain swc5, active compounds read low 0.989 | locus YBR279W, strain paf1, active compounds read low 0.982 | locus YCL011C, strain gbp2, active compounds read low 0.975 | locus YCL016C, strain dcc1, active compounds read low 0.961 | locus YCL029C, strain bik1, active compounds read low 1.02 | locus YCL061C, strain MRC1, active compounds read low 0.978 | locus YCL069W, strain vba3, active compounds read low 0.99 | locus YCR088W, strain abp1, active compounds read low 0.977 | locus YDL005C, strain med2, active compounds read low 0.978 | locus YDL035C, strain GPR1, active compounds read low 0.971 | locus YDL040C, strain nat1, active compounds read low 0.986 | locus YDL074C, strain BRE1, active compounds read low 1 | locus YDL101C, strain DUN1, active compounds read low 1.01 | locus YDL185W, strain tfp1, active compounds read low 1.01 | locus YDL192W, strain arf1, active compounds read low 1 | locus YDR001C, strain nth1, active compounds read low 0.973 | locus YDR069C, strain doa4, active compounds read low 0.983 | locus YDR101C, strain arx1, active compounds read low 1.02 | locus YDR137W, strain rgp1, active compounds read low 0.973 | locus YDR159W, strain sac3, active compounds read low 0.995 | locus YDR162C, strain NBP2, active compounds read low 0.999 | locus YDR195W, strain ref2 0.994 | locus YDR297W, strain sur2, active compounds read low 0.976 | locus YDR318W, strain mcm21, active compounds read low 0.993 | locus YDR334W, strain swr1, active compounds read low 0.985 | locus YDR335W, strain msn5, active compounds read low 0.975 | locus YDR388W, active compounds read low 1 | locus YDR392W, strain spt3, active compounds read low 0.862 | locus YDR502C, strain sam2, active compounds read low 0.995 | locus YEL003W, strain gim4, active compounds read low 0.976 | locus YEL037C, strain rad23, active compounds read low 0.973 | locus YEL061C, strain CIN8 (second series), active compounds read low 0.977 | locus YEL061C, strain CIN8, active compounds read low 1 | locus YER015W, strain faa2, active compounds read low 0.983 | locus YER016W, strain bim1, active compounds read low 0.976 | locus YER110C, active compounds read low 1.01 | locus YER111C, strain swi4, active compounds read low 0.963 | locus YER155C, strain BEM2 (second series), active compounds read low 0.926 | locus YER155C, strain BEM2, active compounds read low 0.998 | locus YER167W, strain BCK2, active compounds read low 1 | locus YFR010W, strain ubp6, active compounds read low 0.972 | locus YGL078C, strain dbp3, active compounds read low 1 | locus YGL086W, strain mad1, active compounds read low 1.03 | locus YGL167C, strain pmr1, active compounds read low 0.977 | locus YGL173C, strain kem1, active compounds read low 0.978 | locus YGL227W, strain vid30, active compounds read low 0.988 | locus YGL240W, strain doc1, active compounds read low 0.989 | locus YGL248W, strain PDE1, active compounds read low 1.01 | locus YGL253W, strain hxk2, active compounds read low 0.961 | locus YGR078C, strain PAC10, active compounds read low 1.02 | locus YGR135W, strain pre9, active compounds read low 0.979 | locus YGR229C, strain SMI1, active compounds read low 0.983 | locus YGR252W, strain gcn5, active compounds read low 0.893 | locus YHR013C, strain ard1, active compounds read low 0.955 | locus YHR027C, strain rpn1, active compounds read low 0.994 | locus YHR030C, strain SLT2, active compounds read low 1.01 and 1 | locus YHR079C, strain IRE1 (second series), active compounds read low 1.01 | locus YHR079C, strain IRE1, active compounds read low 1.01 | locus YHR094C, strain hxt1, active compounds read low 1.01 | locus YHR129C, strain ARP1, active compounds read low 1 | locus YHR142W, strain chs7, active compounds read low 0.918 | locus YHR200W, strain rpn10, active compounds read low 0.993 | locus YIL066C, strain RNR3, active compounds read low 0.979 | locus YIL073C, strain SPO22, active compounds read low 1.05 | locus YIL125W, strain kgd1, active compounds read low 1.01 | locus YIR030C, strain dcg1, active compounds read low 1.01 | locus YJL092W, strain hpr5, active compounds read low 0.976 | locus YJL095W, strain BCK1 (second series), active compounds read low 0.978 | locus YJL095W, strain BCK1, active compounds read low 1.04 and 1 | locus YJL115W, strain asf1, active compounds read low 0.984 | locus YJL129C, strain trk1, active compounds read low 0.939 | locus YJL134W, strain LCB3, active compounds read low 1 | locus YJL154C, strain vps35, active compounds read low 0.98 | locus YJL164C, strain tpk1, active compounds read low 0.972 | locus YJL166W, strain qcr8, active compounds read low 0.969 | locus YJL168C, strain set2, active compounds read low 1 | locus YJL187C, strain SWE1 (second series), active compounds read low 1.02 | locus YJL187C, strain SWE1, active compounds read low 0.981
